Bioassay records deposited in PubChem by NMMLSC.
An excerpt weighted towards active compounds, which were near 0.2% of everything screened.
Bcl-W Bim block: inhibitors of Bim binding to Bcl-W, primary screen, biochemical, multiplexed, bead-based flow cytometry | Bim peptide-Bcl-W binding | inhibition, % at 10 µM | actives 0.02% (n = 190,000) | Bcl-2-like protein 2 (Homo sapiens), Q92843;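 also: 0% = bound tracer without compound and 100% = peptide blocker; higher means less fluorescent Bim peptide bound to Bcl-W beads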
Target sequence (Q92843 whole entry, looked up): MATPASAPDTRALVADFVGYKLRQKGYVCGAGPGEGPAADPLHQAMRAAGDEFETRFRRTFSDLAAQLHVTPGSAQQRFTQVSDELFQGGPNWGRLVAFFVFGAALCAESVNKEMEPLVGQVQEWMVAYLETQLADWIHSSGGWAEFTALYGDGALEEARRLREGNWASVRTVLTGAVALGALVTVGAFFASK
Bim-Bfl-1: inhibitors of Bim binding to Bfl-1, primary screen, biochemical, multiplexed, bead-based flow cytometry. Bcl-2-related protein A1 (Homo sapiens), Q16548. actives 0.12% (n = 190,000). inhibition, % at 10 µM. Bim-Bfl-1 binding inhibition;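 also: 0% = wells without compound plus tracer and 100% = blocker peptide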
Target sequence (Q16548 whole entry, looked up): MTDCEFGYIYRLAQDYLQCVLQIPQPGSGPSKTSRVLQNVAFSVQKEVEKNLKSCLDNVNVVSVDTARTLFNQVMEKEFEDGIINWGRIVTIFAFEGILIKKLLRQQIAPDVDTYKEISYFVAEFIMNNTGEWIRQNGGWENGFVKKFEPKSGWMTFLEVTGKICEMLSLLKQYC
Bcl-B Bim block: inhibitors of Bim-Bcl-B binding, primary screen, biochemical, multiplexed, human Bcl-2 family. actives 0.073% (n = 190,000). inhibition, % at 10 µM. AID 951, 2007. bead-based flow cytometry, Bim peptide-Bcl-B binding. Bcl-2-like protein 10 (Homo sapiens), Q9HD36;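 also: 0% = tracer peptide without compound and 100% = reference inhibitor peptide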
Target sequence (Q9HD36 whole entry, looked up): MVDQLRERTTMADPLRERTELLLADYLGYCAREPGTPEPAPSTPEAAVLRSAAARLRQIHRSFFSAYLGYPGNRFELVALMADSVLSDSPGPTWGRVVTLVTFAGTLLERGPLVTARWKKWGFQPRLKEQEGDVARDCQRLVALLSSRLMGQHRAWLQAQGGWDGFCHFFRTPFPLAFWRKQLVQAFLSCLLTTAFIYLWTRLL
Bim-Bcl-XL: inhibitors of Bim-Bcl-XL binding, primary screen, biochemical, multiplexed, bead flow cytometry, human Bcl-XL; inhibition, % at 10 µM; Bim peptide-Bcl-XL binding, fluorescence; actives 0.04% (n = 190,000); Bcl-2-like protein 1 (Homo sapiens), Q07817
Bcl-2 Bim block: inhibitors of Bim-Bcl-2 binding, primary screen, biochemical, multiplexed, human Bcl-2 family | Bead-based flow cytometry, Bim peptide-Bcl-2 binding | Apoptosis regulator Bcl-2 (Homo sapiens), P10415 | actives 0.06% (n = 190,000) | inhibition, % at 10 µM | AID 950, 2007; in the data active = inhibition above about 40%;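 also: 0% = no compound wells with probe peptide and 100% = reference peptide inhibitor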
* marks the source's active call; other numbers are inactive results. Rule as the data show it, unless noted: active = inhibition above about 40%.

For Cc1ccc(NC(=O)NCc2ccccn2)cc1 the results were Bcl-W Bim block 0, Bim-Bfl-1 -3, Bcl-B Bim block -1, Bim-Bcl-XL 0 and Bcl-2 Bim block 0.
Screening Cc1nn(-c2ccccn2)c2c1C(=O)C(Br)CC2 (configuration not stated) returned Bcl-W Bim block 35, Bim-Bfl-1 59*, Bcl-B Bim block 0, Bim-Bcl-XL 12 and Bcl-2 Bim block 24.
For CN(C)S(=O)(=O)c1cccc(-c2nn(-c3ccccc3)cc2/C=C(\C#N)c2nc3ccccc3[nH]2)c1 the results were Bcl-W Bim block -4, Bim-Bfl-1 0, Bcl-B Bim block -4, Bim-Bcl-XL -6 and Bcl-2 Bim block 0.
Screening CCOc1ccc(/C=C2\SC(=S)NC2=O)cc1OC returned Bcl-W Bim block -4, Bim-Bfl-1 0, Bcl-B Bim block 2, Bim-Bcl-XL -1 and Bcl-2 Bim block 0.
COc1ccc(/C=C2\SC(=O)NC2=S)cc1OC was read as Bcl-W Bim block 18, Bim-Bfl-1 16, Bcl-B Bim block 28, Bim-Bcl-XL 9 and Bcl-2 Bim block 53*.
Screening CNc1ccc(Br)cc(C(=O)/C=C/c2cc(OC)ccc2OC)c1=O returned Bcl-W Bim block 22, Bim-Bfl-1 42*, Bcl-B Bim block -21, Bim-Bcl-XL 26 and Bcl-2 Bim block 25.
Screening COc1ccc(N2CCN(C(=O)c3cc(=O)[nH]c4ccccc34)CC2)cc1 returned Bcl-W Bim block 1, Bim-Bfl-1 58*, Bcl-B Bim block 74*, Bim-Bcl-XL 8 and Bcl-2 Bim block 80*.
Screening CCOc1ccc2oc(-c3ccccc3)c(C(=O)N3CCN(C)CC3)c2c1 returned Bcl-W Bim block -3, Bim-Bfl-1 -2, Bcl-B Bim block -2, Bim-Bcl-XL -3 and Bcl-2 Bim block -2.
`COc1cccc(NC(=S)N2CCn3cccc3C2c2cccnc2)c1` (configuration not stated) gave Bcl-W Bim block 1, Bim-Bfl-1 3, Bcl-B Bim block 7, Bim-Bcl-XL -2 and Bcl-2 Bim block 2.
`O=C1CCCC2(O)C1C(c1cccc(Br)c1)NC(=O)N2Cc1ccccc1` (configuration not stated) gave Bcl-W Bim block 39, Bim-Bfl-1 38, Bcl-B Bim block 39, Bim-Bcl-XL 49* and Bcl-2 Bim block 39.
For CSc1n[nH]c2nc3c(c(=O)n12)C1(CCCC1)Cc1ccccc1-3 the results were Bcl-W Bim block 33, Bim-Bfl-1 44*, Bcl-B Bim block 31, Bim-Bcl-XL 40* and Bcl-2 Bim block 31.
`O=C(NCCc1ccccc1)c1ccc2nc(-c3ccco3)c(-c3ccco3)nc2c1` gave Bcl-W Bim block 19, Bim-Bfl-1 45*, Bcl-B Bim block 7, Bim-Bcl-XL 10 and Bcl-2 Bim block 16.
For O=C1CN(C(=S)NC(=O)c2ccc(-c3ccccc3)cc2)CCN1 the results were Bcl-W Bim block 0, Bim-Bfl-1 8, Bcl-B Bim block -40, Bim-Bcl-XL -1 and Bcl-2 Bim block 3.
For COc1ccccc1N1CCN(C(=O)CN(C)S(=O)(=O)c2cc(C)ccc2OC)CC1 the results were Bcl-W Bim block 1, Bim-Bfl-1 1, Bcl-B Bim block 4, Bim-Bcl-XL 2 and Bcl-2 Bim block 2.
`COc1cc(OC)cc(C(=O)N[C@H](C(=O)OCC(=O)Nc2sccc2C#N)C(C)C)c1` gave Bcl-W Bim block 2, Bim-Bfl-1 -3, Bcl-B Bim block -1, Bim-Bcl-XL 0 and Bcl-2 Bim block -1.
`O=C(c1cc2ccccc2o1)N1CCN=C1SCc1cccnc1` gave Bcl-W Bim block -3, Bim-Bfl-1 0, Bcl-B Bim block 0, Bim-Bcl-XL 0 and Bcl-2 Bim block -3.
Screening COc1ccc2[nH]c(=O)c(CN(Cc3cccs3)C(=S)Nc3ccccc3)cc2c1 returned Bcl-W Bim block -8, Bim-Bfl-1 -14, Bcl-B Bim block -8, Bim-Bcl-XL -8 and Bcl-2 Bim block -11.
`Cc1c(N(C(=O)c2ccccn2)C2(C(=O)NC3CCCC3)CCCCC2)c(=O)n(-c2ccccc2)n1C` gave Bcl-W Bim block 0, Bim-Bfl-1 3, Bcl-B Bim block 2, Bim-Bcl-XL -1 and Bcl-2 Bim block 2.
`COc1cccc(-n2nnc(S(=O)(=O)c3ccc(C)cc3)c2N)c1` gave Bcl-W Bim block -1, Bim-Bfl-1 -6, Bcl-B Bim block -4, Bim-Bcl-XL -5 and Bcl-2 Bim block 0.
Screening CN(C)c1ccc(/C=C2/SC(=O)N(CCN=C3NS(=O)(=O)c4ccccc43)C2=O)cc1 returned Bcl-W Bim block 71*, Bim-Bfl-1 48*, Bcl-B Bim block 92*, Bim-Bcl-XL 50* and Bcl-2 Bim block 91*.
For CCOC(=O)c1sc(NC(=O)CSc2nc3c(c(=O)n2-c2ccc(F)cc2)SCC3)c(C(=O)OCC)c1C the results were Bcl-W Bim block -3, Bim-Bfl-1 -1, Bcl-B Bim block -3, Bim-Bcl-XL 0 and Bcl-2 Bim block 0.
`Fc1ccc(C2=Nc3cccc4cccc(c34)N2)cc1` gave Bcl-W Bim block 37, Bim-Bfl-1 49*, Bcl-B Bim block 0, Bim-Bcl-XL 10 and Bcl-2 Bim block 21.
Screening CCc1c(O)nc(SCC(=O)Nc2ccccc2OC)[nH]c1=O returned Bcl-W Bim block 0, Bim-Bfl-1 -10, Bcl-B Bim block -6, Bim-Bcl-XL -3 and Bcl-2 Bim block -9.
CCOc1ccc(N(CC(=O)NN=C2CCN(C)CC2)S(C)(=O)=O)cc1 was read as Bcl-W Bim block -2, Bim-Bfl-1 -5, Bcl-B Bim block -1, Bim-Bcl-XL -2 and Bcl-2 Bim block 0.
`Cc1nc2ccccc2n1C1CCN(CC(=O)NCc2ccc(F)cc2)CC1` gave Bcl-W Bim block 1, Bim-Bfl-1 30, Bcl-B Bim block 64*, Bim-Bcl-XL 1 and Bcl-2 Bim block 59*.
`CN(Cc1ccccc1)c1cc(Cl)nc(N)n1` gave Bcl-W Bim block 0, Bim-Bfl-1 -6, Bcl-B Bim block -2, Bim-Bcl-XL -1 and Bcl-2 Bim block -2.
For O=C(OCc1cnc(Cl)s1)c1cccc(Cl)c1Cl the results were Bcl-W Bim block 12, Bim-Bfl-1 51*, Bcl-B Bim block 70*, Bim-Bcl-XL 7 and Bcl-2 Bim block 76*.
`Cc1ccc(S(=O)(=O)/N=C2/C=C(Sc3ncn[nH]3)C(=O)c3ccccc32)cc1` gave Bcl-W Bim block 13, Bim-Bfl-1 62*, Bcl-B Bim block -5, Bim-Bcl-XL 0 and Bcl-2 Bim block 18.
